COUP-TFII inh = blocks human COUP-TFII nuclear receptor; P24468; HEK293T NGFI-A luciferase reporter, luminescence; inhibition, % at 8.6 µM; actives 0.7% (n = 370,000); AID 686940;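 active means inhibition above a per-plate cutoff, mean inhibition of test wells between control levels plus 3 SD, cut at about 38% in these data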;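 further: cells cotransfected with COUP-TFII expression vector driving the NGFI-A reporter; 0% = median of COUP-TF2 test wells and 100% = reporter-only cells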
Target sequence (P24468 whole entry, looked up): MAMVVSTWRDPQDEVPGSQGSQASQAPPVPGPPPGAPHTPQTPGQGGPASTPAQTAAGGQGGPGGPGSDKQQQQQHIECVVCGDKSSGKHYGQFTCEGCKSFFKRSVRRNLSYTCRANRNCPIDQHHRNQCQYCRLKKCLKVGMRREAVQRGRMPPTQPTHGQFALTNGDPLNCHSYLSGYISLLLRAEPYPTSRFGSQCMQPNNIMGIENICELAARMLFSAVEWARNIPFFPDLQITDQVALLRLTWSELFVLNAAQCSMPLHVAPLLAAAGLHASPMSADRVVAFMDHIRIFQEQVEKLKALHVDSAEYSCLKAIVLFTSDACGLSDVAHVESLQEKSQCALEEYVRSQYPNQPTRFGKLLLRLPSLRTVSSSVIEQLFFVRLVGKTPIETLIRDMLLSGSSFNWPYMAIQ
NCOA2 inhibitor = human SRC2 (NCOA2) inhibition; Q15596; HEK293 GAL4-SRC2 luciferase reporter, luminescence; inhibition, % at 9 µM; actives 0.17% (n = 370,000); AID 651957;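 active means inhibition above the mean inhibition of all tested compounds plus 3 SD, set per campaign, cut at about 52% in these data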;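 further: 0% = DMSO treated cells and 100% = cells given Gossypol at 36 µM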
SRC1 inh = inhibits human SRC1 coactivator; actives 0.12% (n = 360,000); AID 588354; HEK293 GAL4-SRC1 luciferase reporter, luminescence; Q15788; inhibition, % at 3.6 µM;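 active means inhibition above the campaign mean plus 3 SD, with each screening campaign given its own cutoff, cut at about 60% in these data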;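 further: 0% = DMSO treated cells and 100% = gossypol at 36 µM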
LRH-1 inv ag = inverse agonists of human LRH-1 (NR5A2); O00482; HEK293T StAR-luciferase reporter, LRH-1 transfected, 24 h; inhibition, % at 3.6 µM; actives 0.13% (n = 360,000);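 active means inhibition above the mean inhibition of all tested compounds plus 3 SD, cut at about 73% in these data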;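 further: 0% = DMSO wells and 100% = reporter-only cells lacking LRH-1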
SRC3 inh = human NCOA3 inhibition; HEK293 GAL4-SRC3 luciferase reporter, luminescence; inhibition, % at 3.6 µM; actives 0.17% (n = 360,000); AID 588352;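 active means inhibition above a per-campaign cutoff, the mean of all compounds plus 3 SD, cut at about 60% in these data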;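 further: 0% = DMSO-treated cells and 100% = gossypol-treated cells at 36 µM; higher means less SRC3-driven luciferase light from the GAL4 reporter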
An asterisk follows results filed as active; x = no result shown. An excerpt weighted towards active compounds, which were near 0.84% of everything screened.

SMILES	COUP-TFII inh	NCOA2 inhibitor	SRC1 inh	LRH-1 inv ag	SRC3 inh
COCCNc1nc2c(c(=O)n(C)c(=O)n2C)n1Cc1cccc(C)c1	21	27	2	11	-8
Cc1c(CC(=O)N[C@@H](CCCNC(N)=O)C(=O)O)c(=O)oc2cc3oc4c(c3cc12)CCCC4	-1	-20	-10	2	9
CC(C)(C)c1nnc(N/N=C/c2cc(Br)ccc2O)n(N)c1=O	5	32	67*	2	76*
CCOc1ccccc1O[C@H](c1ccccc1)[C@H]1CNCCO1	-8	15	70*	53	57
COc1ccc(NS(=O)(=O)c2cccc(C(=O)N/N=C/c3cccs3)c2)cc1	5	-16	-24	11	2
Cc1ccc(N/C(N)=N/c2nc(C)cc(N3CCCCC3)n2)c(C)c1	47*	11	9	20	25
Nc1ccc2oc(-c3cccc4ccccc34)nc2c1	37	55*	3	-13	-18
CCCC(=O)NC(c1ccc(OC)cc1)c1ccc2cccnc2c1O (centres undefined)	-13	20	20	13	62*
Cc1ccc(/C=C2\SC(=S)N(CCCC(=O)Nc3ccc(O)cc3)C2=O)cc1	31	67*	23	9	47
COc1cc(C=CC(=O)c2cc(OC)c(OC)c(OC)c2)cc(OC)c1OC	16	68*	51	51	64*
CCCCn1cnc2c(c(-c3ccccc3)c(-c3ccccc3)n2Cc2ccco2)c1=N	20	-32	14	29	14
COc1ncc(-c2cc(C(C)=O)c3n(c2=O)CCC3)c(OC)n1	-9	1	x	x	x
CC(=C/c1ccccc1)/C=N/n1c(-c2ccncc2)n[nH]c1=S	27	36	63*	11	58
CN(CC(=O)Nc1cccc(S(=O)(=O)N2CCCC2)c1)CC(=O)Nc1ccc(F)c(F)c1F	0	8	-2	18	-1
CCN1/C(=C/c2ccc3ccccc3[n+]2CC)C=Cc2ccccc21	75*	12	68*	98*	87*
O=C(O)COc1ccc(-c2nccc(-c3ccccn3)n2)cc1	41*	67*	10	10	10
O=C(c1ccc(F)cc1Cl)N(Cc1ccccn1)CC1CCCO1 (centres undefined)	9	6	x	x	x
CC12C(=O)N(c3nccs3)C(=O)C1(C)C1CCC2O1 (centres undefined)	-2	9	10	15	4
CCC[C@H]1[C@@H](OC(=O)NC(CC)CC)CC[C@@]23CCCN2C(=O)CCC[C@@H]13	-2	x	x	x	x
O=C(CSc1nnc(-c2cccnc2)n1-c1ccc(Cl)cc1)Nc1cccc2ccccc12	10	-22	x	x	x
O=C(Nc1cccc([N+](=O)[O-])c1)NC1CCCCN(Cc2cccc(Cl)c2)C1=O (centres undefined)	22	7	x	x	x
CC(C)CC(=NNC(=O)c1ccncc1)c1cc(Cl)ccc1O	4	-5	53	45	71*
Cc1cc(C)c(C(=O)/C=C/c2cccc3ccccc23)c(=O)[nH]1	20	66*	56	55	78*
O=C(C1=NN[C@@H]2C(=O)N(c3cccc(C(F)(F)F)c3)C(=O)[C@H]12)c1ccc2ccccc2n1	25	59*	-4	2	4
Nc1c(C(=O)Nc2ccc3c(c2)OCCO3)nnn1Cc1ccc(Cl)cc1	-26	-47	-92	-162	-81
SMILES	COUP-TFII inh	NCOA2 inhibitor	SRC1 inh	LRH-1 inv ag	SRC3 inh
COc1ccc(C(=O)c2c(C(F)(F)F)oc3c2C(=O)c2ccccc2C3=O)cc1OC	43*	13	9	2	32
CC(=O)Nc1cccc(-c2cnc(N)c(C(=O)c3cccnc3)n2)c1	x	x	79*	75*	78*
CCN1CCN(c2cc(C)c3cc(NC(=S)N4CC(C)CC(C)C4)ccc3n2)CC1 (centres undefined)	-11	-32	-3	-1	8
OCCCNc1cc(-c2ccnc(Nc3cccc(Cl)c3)n2)ccn1	60*	65*	86*	96*	87*
O=C(NC1CCCc2c1cnn2-c1ccc(F)cc1F)c1cccs1 (centres undefined)	29	x	x	x	x
CC(=O)N(C)C1=C(N2CCOCC2)C(=O)c2ccccc2C1=O	x	x	85*	100*	87*
COc1ccc(CNc2ncc(-c3ccc(F)cc3)n2C)c2ccccc12	5	82*	26	-15	14
COc1ccc(C=NNC(=O)c2cc(-c3ccc(C)c(C)c3)n[nH]2)cc1OCc1ccccc1	-17	-8	x	x	x
O=[N+]([O-])c1ccc(O)c(/C=N/Nc2nc3ccccc3[nH]2)c1	-34	8	17	91*	64*
Cc1ccc2c(C)nc(Nc3nc(CSc4nc5ccccc5[nH]4)cc(=O)[nH]3)nc2c1	0	-32	52	8	65*
